# Data taken from the OligoGym collection.
# Target: TMEM156
# Assay: pooled miR-30 sensor sort-seq; sequence = guide strand
# Details: shRNA
# Note: reference of the scale not given here.
row,Sequence,sensor-assay potency score (higher = more potent)
1,TTTATCGATTTCTCCTTGCTTG,0.0129
2,AATGTGTATACAATCATTCGGG,-0.0136
3,TTTGCTTTCACTTCCATTGATC,-0.423

# Target: TMEM158
# Assay: as above
# Details: shRNA
row,Sequence,sensor-assay potency score (higher = more potent)
1,TAGCAATTTAATCTTTTTGTTT,-1.1
2,TCGCACTGGAAGCCCCGCGGGC,-1.57
3,TATAAAACAAATACACAGGATT,-0.653
4,AAGAGCAGTAGGTCGCACTGGA,0.351
5,TGATGTTGCACGGCGCCGCCGC,-0.887
6,TAACGATAACTACAGCACGAAG,-1.77
7,TAGGTCGCACTGGAAGCCCCGC,-0.714
8,TTTTCTGCCATGAATCTAGGGC,-0.129
9,ATGACCAGGGTCATGAAGCAGG,-1.09
10,TCCAGGCTGAAGTCTAGGCAGC,-1.79
11,TACGGTTCAGCCGCCAGCCCGG,-1.31
12,TTAAACATCTGCTTTTCGGAAC,-0.542

# Target: TMEM18
# Assay: as above
# Details: shRNA
row,Sequence,sensor-assay potency score (higher = more potent)
1,TCTGTAGTCTGTAGCTTCGGGA,-0.977
2,TAGACTAAGATGACTAGACACA,-0.939
3,ATAATCTCCAGTTCATCGCAGC,-0.328
4,TATTTCGAAAATAATCTCCAGT,-0.177
5,TATAGAAATGAACATCCCCCTG,-1.12
6,TAGTCTGTAGCTTCGGGAGGAC,-0.482
7,TATATTTATAATTAGTACTAGT,-0.393
8,TAGCTTCGGGAGGACAAGCAGG,-1.33
9,TATTTAAATAAAACAACGGTTT,-1.16
10,ATCTGTAGTCTGTAGCTTCGGG,-0.359
11,ATAACCACAATGATCATGGCAT,0.502
12,TTTCAAACCATGAGTCAGCTGG,0.141

# Target: TMEM200C
# Assay: as above
# Details: shRNA
row,Sequence,sensor-assay potency score (higher = more potent)
1,TTGTAAACTGCCTCTGCACCGG,-0.336
2,TTTCACCACCACCACGTCGTTC,-1.27
3,TTGACCAGCTACTGCGTCCAAG,-1.14
4,TCCAGTTCTTCTTCTACCCCTA,-0.433
5,TTTGCTGCCACTGCTACTGCTG,-0.287
6,TTGAGCTTGTCAGAGTGCAGGT,0.387
7,TTCTTGTCCCGGTTCTCGTGGA,-0.413
8,TTTTGGTCTTCTTGTCCCGGTT,-1.07
9,TTGCGCTTGGGTATCTGGCTTG,-0.405
10,ATTTTGGTCTTCTTGTCCCGGT,-0.495
11,AATCATGATGAGTTTCTCCTTG,-0.235
12,TTGGCTTTCCGCTTGCGCTTGG,0.0739
